Measurements taken from PubChem BioAssay (EPA / NIEHS).
Several values for one entry are separate records, joined by “and”; a condition that tells them apart may be missing. Identical values can stand only once. Where a structure was tested more than once in an assay, its records may differ in their call. Activity calls are given as the source filed them. How the source made its calls: active means hit-call score of the fitted dose curve at least 0.9, where 1 is the maximum; inactive means score below 0.9.

Key:
Details in all cases: mRNA level, 48 h; actives raise or lower the signal
[1] = read-out: Hypoxia-inducible factor 1-alpha (Homo sapiens) (UniProt Q16665); assay: LTEA_HepaRG_HIF1A: Life Technologies and Expression Analysis (LTEA) Assay for Hypoxia-inducible factor 1 (HIF1A) Trancription factor using HepaRG (AID 2283503)
Procedure, shortened: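 Gain- or loss-of-signal HIF1A mRNA changes are fitted against a DMSO baseline. HepaRG cultures receive eight concentrations, highest 100 uM, for 48 h in serum-free induction medium with 0.5% DMSO.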

[2] = read-out: 3-Hydroxy-3-Methylglutaryl-CoA Synthase 2 (HMGCS2), HMGCS2 (gene 3158); assay: LTEA_HepaRG_HMGCS2: Life Technologies and Expression Analysis (LTEA) Assay for 3-Hydroxy-3-Methylglutaryl-CoA Synthase 2 (HMGCS2) using HepaRG (AID 2283504)
Procedure, shortened: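 Readout is HMGCS2 transcript by qRT-PCR, housekeeping-normalised (ACTB/GAPDH/POLR2A) and fitted bidirectionally against 0.5% DMSO. Differentiated HepaRG cells received chemicals 48 h, duplicate wells, eight half-log concentrations topping at 100 uM.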

HGF (gene 3082) = assay: LTEA_HepaRG_HGF: Life Technologies and Expression Analysis (LTEA) Assay for Hepatocyte Growth Facto (HGF) using HepaRG (AID 2283505)
Procedure, shortened: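 HGF transcript was quantified by TaqMan qRT-PCR against three housekeeping genes after 48 h treatment of HepaRG cells. Exposure ran in duplicate over eight half-log steps topping at 100 uM in 0.5% DMSO vehicle.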

[3] = read-out: Insulin Like Growth Factor 1 (IGF1), IGF1 (gene 3479); assay: LTEA_HepaRG_IGF1: Life Technologies and Expression Analysis (LTEA) Assay for Insulin Like Growth Factor 1 (IGF1) using HepaRG (AID 2283506)
Procedure, shortened: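 qRT-PCR readout of IGF1 mRNA, normalized to three housekeeping genes, after 48 h chemical exposure of HepaRG cells. Concentrations: 8-point half-log series, top 100 uM, 0.5% DMSO vehicle. Gain or loss fitted against DMSO baseline.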

[4] = read-out: Intercellular Adhesion Molecule 1 (ICAM1), ICAM1 (gene 3383); assay: LTEA_HepaRG_ICAM1: Life Technologies and Expression Analysis (LTEA) Assay for Intercellular Adhesion Molecule 1 (ICAM1) using HepaRG (AID 2283507)
Procedure, shortened: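 ICAM1 transcript levels measured by qRT-PCR, normalized to three housekeeping genes (ACTB, GAPDH, POLR2A), after 48 h chemical exposure of HepaRG cells. Duplicate eight-point half-log series from 100 uM in 0.5% DMSO; gain or loss fitted against vehicle.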

[5] = read-out: Insulin-like growth factor-binding protein 1 (IGFBP1), IGFBP1 (gene 3484); assay: LTEA_HepaRG_IGFBP1: Life Technologies and Expression Analysis (LTEA) Assay for Insulin-like growth factor-binding protein 1 (IGFBP1) using HepaRG (AID 2283508)
Procedure, shortened: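 Read-out is qRT-PCR transcript level normalized to three housekeeping genes, fitted in both directions against 0.5% DMSO. Differentiated HepaRG cells received eight half-log concentrations (top 100 uM) in duplicate for 48 h in serum-free induction medium.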

[6] = read-out: Interleukin 6 (IL6), IL6 (gene 3569); assay: LTEA_HepaRG_IL6: Life Technologies and Expression Analysis (LTEA) Assay for Interleukin 6 (IL6) using HepaRG (AID 2283509)
Procedure, shortened: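 qRT-PCR read-out of IL6 transcript, normalized to three housekeeping genes, after 48 h chemical exposure of HepaRG cells; 8-point half-log series, top 100 uM, 0.5% DMSO vehicle. Bidirectional curve fitting against DMSO baseline.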

[7] = read-out: Potassium channel subfamily K member 1 (KCNK1), KCNK1 (gene 3775); assay: LTEA_HepaRG_KCNK1: Life Technologies and Expression Analysis (LTEA) Assay for Potassium channel subfamily K member 1 (KCNK1) using HepaRG (AID 2283511)
Procedure, shortened: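 HepaRG, 48 h exposure, 8-pt half-log series top 100 uM, 0.5% DMSO vehicle, duplicates. Readout: KCNK1 transcript by qRT-PCR (Fluidigm array), housekeeping-normalized; bidirectional curve fit relative to DMSO baseline.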

[8] = read-out: Keratin 19 (KRT19), KRT19 (gene 3880); assay: LTEA_HepaRG_KRT19: Life Technologies and Expression Analysis (LTEA) Assay for Keratin 19 (KRT19) using HepaRG (AID 2283512)
Procedure, shortened: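 KRT19 transcript measured by TaqMan qRT-PCR, referenced to three housekeeping genes, after HepaRG cells received test chemicals for 48 h. Eight half-log concentrations, top 100 uM, 0.5% DMSO vehicle; increases and decreases both fitted.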

[9] = read-out: JUN Transcription Factor, JUN (gene 3725); assay: LTEA_HepaRG_JUN: Life Technologies and Expression Analysis (LTEA) Assay for JUN Transcription Factor using HepaRG (AID 2283513)
Procedure, shortened: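 HepaRG, 48 h exposure, 8-pt half-log series top 100 uM, 0.5% DMSO, duplicate. JUN mRNA by qRT-PCR (Fluidigm), housekeeping-normalized (ACTB/GAPDH/POLR2A); bidirectional curve fit vs DMSO baseline.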

[10] = read-out: Lipase C (LIPC), LIPC (gene 3990); assay: LTEA_HepaRG_LIPC: Life Technologies and Expression Analysis (LTEA) Assay for Lipase C (LIPC) using HepaRG (AID 2283514)
Procedure, shortened: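 HepaRG, 48 h exposure, 8-pt half-log series from 100 uM in 0.5% DMSO, duplicates. Readout: LIPC mRNA by Fluidigm qRT-PCR, housekeeping-normalized (ACTB/GAPDH/POLR2A). Gain or loss fitted bidirectionally against DMSO baseline.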

[11] = read-out: Lipoprotein lipase (LPL), LPL (gene 4023); assay: LTEA_HepaRG_LPL: Life Technologies and Expression Analysis (LTEA) Assay for Lipoprotein lipase (LPL) using HepaRG (AID 2283515)
Procedure, shortened: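 HepaRG, 48 h exposure, 8-pt half-log dilutions from 100 uM, 0.5% DMSO vehicle, duplicates; qRT-PCR (Fluidigm array) of LPL mRNA vs housekeeping genes; bidirectional curve fit relative to DMSO baseline.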

[12] = read-out: MicroRNA 122 (MIR122), gene 406906; assay: LTEA_HepaRG_MIR122: Life Technologies and Expression Analysis (LTEA) Assay for MicroRNA 122 (MIR122) using HepaRG (AID 2283516); further: the transcript read is the microRNA miR-122
Procedure, shortened: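 qRT-PCR read-out (TaqMan, Fluidigm array), normalized to three housekeeping genes; HepaRG cells dosed 48 h at 8 concentrations up to 100 uM in 0.5% DMSO, duplicate; gain or loss fitted against DMSO baseline.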

[13] = read-out: matrix metalloproteinase-10 (MMP10), MMP10 (gene 4319); assay: LTEA_HepaRG_MMP10: Life Technologies and Expression Analysis (LTEA) Assay for matrix metalloproteinase-10 (MMP10) using HepaRG (AID 2283517)
Procedure, shortened: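 Transcript levels come from Fluidigm qRT-PCR normalized to three housekeeping genes, with curves fitted bidirectionally against 0.5% DMSO. Human HepaRG cells were dosed for 48 hours at concentrations up to 100 uM.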

MYC, MYC (gene 4609) = assay: LTEA_HepaRG_MYC: Life Technologies and Expression Analysis (LTEA) Assay for MYC using HepaRG (AID 2283518)
Procedure, shortened: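 MYC transcript changes, up or down relative to 0.5% DMSO, from TaqMan qRT-PCR normalized to three housekeeping genes. Human HepaRG cultures received chemicals for 48 h at eight half-log concentrations up to 100 uM, in duplicate.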

[14] = read-out: matrix metalloproteinase-3 (MMP3), MMP3 (gene 4314); assay: LTEA_HepaRG_MMP3: Life Technologies and Expression Analysis (LTEA) Assay for matrix metalloproteinase-3 (MMP3) using HepaRG (AID 2283519)
Procedure, shortened: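 qRT-PCR read-out of MMP3 mRNA (normalised to three housekeeping genes) in HepaRG liver cells after 48 h chemical exposure; 8-point half-log series, top 100 uM, 0.5% DMSO vehicle. Bidirectional curve fitting against DMSO baseline.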

[15] = read-out: Paternally Expressed 10 (PEG10), PEG10 (gene 23089); assay: LTEA_HepaRG_PEG10: Life Technologies and Expression Analysis (LTEA) Assay for Paternally Expressed 10 (PEG10) using HepaRG (AID 2283520);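 on AC50: PEG10 transcript by qRT-PCR normalised to ACTB GAPDH and POLR2A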
Procedure, shortened: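 qRT-PCR read-out: PEG10 mRNA normalised to three housekeeping genes, fitted bidirectionally against 0.5% DMSO vehicle. HepaRG cells received test chemicals for 48 h in serum-free induction medium, 8 points, top 100 uM, half-log steps.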

[16] = read-out: Nuclear factor NF-kappa-B p105 subunit (Homo sapiens) (UniProt P19838); assay: LTEA_HepaRG_NFKB1: Life Technologies and Expression Analysis (LTEA) Assay for Nuclear Factor Kappa B Subunit 1 (NFKB1) using HepaRG (AID 2283521)
Procedure, shortened: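 NFKB1 transcript was measured by TaqMan qRT-PCR on Fluidigm arrays, normalised to three housekeeping genes and fitted in both directions against 0.5% DMSO. HepaRG cells were dosed in duplicate for 48 h in serum-free induction medium, eight half-log steps from 100 uM.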

[17] = read-out: Protein phosphatase 2A (PPP2R4), PTPA (gene 5524); assay: LTEA_HepaRG_PPP2R4: Life Technologies and Expression Analysis (LTEA) Assay for Protein phosphatase 2A (PPP2R4) using HepaRG (AID 2283522)
Procedure, shortened: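 HepaRG, 48 h exposure, 8-pt half-log series from 100 uM, 0.5% DMSO vehicle, duplicates. Readout: PPP2R4 mRNA, Fluidigm qRT-PCR, housekeeping-normalized. Bidirectional curve fit vs DMSO baseline.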

[18] = read-out: Interleukin 6 Receptor (IL6R), IL6R (gene 3570); assay: LTEA_HepaRG_IL6R: Life Technologies and Expression Analysis (LTEA) Assay for Interleukin 6 Receptor (IL6R) using HepaRG (AID 2283510)
Procedure, shortened: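 HepaRG, 48 h exposure, 8-pt half-log series, top 100 uM, 0.5% DMSO vehicle, duplicates. Read-out: TaqMan qRT-PCR of IL6R transcript, housekeeping-gene normalized. Gain or loss fitted relative to DMSO baseline.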

Measured: AC50

Sequence of Hypoxia-inducible factor 1-alpha (Homo sapiens) (Q16665 whole entry, looked up): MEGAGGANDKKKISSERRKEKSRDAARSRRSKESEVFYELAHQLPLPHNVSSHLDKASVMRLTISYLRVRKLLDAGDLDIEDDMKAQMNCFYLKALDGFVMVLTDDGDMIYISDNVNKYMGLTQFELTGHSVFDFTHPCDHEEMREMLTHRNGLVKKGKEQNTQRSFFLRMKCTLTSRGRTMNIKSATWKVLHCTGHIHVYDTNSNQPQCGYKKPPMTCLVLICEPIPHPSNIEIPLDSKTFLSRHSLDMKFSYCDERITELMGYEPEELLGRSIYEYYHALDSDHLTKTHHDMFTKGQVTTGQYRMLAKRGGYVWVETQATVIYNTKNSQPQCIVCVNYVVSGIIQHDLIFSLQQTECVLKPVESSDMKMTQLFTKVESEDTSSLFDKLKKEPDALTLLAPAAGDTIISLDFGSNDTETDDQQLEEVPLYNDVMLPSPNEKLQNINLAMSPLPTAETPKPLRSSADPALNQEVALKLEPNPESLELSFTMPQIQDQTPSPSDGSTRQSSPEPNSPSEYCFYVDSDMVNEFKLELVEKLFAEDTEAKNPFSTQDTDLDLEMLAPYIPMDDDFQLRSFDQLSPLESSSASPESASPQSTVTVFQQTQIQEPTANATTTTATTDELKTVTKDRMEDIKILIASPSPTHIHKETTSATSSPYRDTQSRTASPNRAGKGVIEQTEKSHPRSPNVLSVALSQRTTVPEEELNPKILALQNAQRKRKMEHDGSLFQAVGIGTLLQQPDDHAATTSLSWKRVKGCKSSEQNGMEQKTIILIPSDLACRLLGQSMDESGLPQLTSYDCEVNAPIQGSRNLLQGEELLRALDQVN
Sequence of Nuclear factor NF-kappa-B p105 subunit (Homo sapiens) (P19838 whole entry, looked up): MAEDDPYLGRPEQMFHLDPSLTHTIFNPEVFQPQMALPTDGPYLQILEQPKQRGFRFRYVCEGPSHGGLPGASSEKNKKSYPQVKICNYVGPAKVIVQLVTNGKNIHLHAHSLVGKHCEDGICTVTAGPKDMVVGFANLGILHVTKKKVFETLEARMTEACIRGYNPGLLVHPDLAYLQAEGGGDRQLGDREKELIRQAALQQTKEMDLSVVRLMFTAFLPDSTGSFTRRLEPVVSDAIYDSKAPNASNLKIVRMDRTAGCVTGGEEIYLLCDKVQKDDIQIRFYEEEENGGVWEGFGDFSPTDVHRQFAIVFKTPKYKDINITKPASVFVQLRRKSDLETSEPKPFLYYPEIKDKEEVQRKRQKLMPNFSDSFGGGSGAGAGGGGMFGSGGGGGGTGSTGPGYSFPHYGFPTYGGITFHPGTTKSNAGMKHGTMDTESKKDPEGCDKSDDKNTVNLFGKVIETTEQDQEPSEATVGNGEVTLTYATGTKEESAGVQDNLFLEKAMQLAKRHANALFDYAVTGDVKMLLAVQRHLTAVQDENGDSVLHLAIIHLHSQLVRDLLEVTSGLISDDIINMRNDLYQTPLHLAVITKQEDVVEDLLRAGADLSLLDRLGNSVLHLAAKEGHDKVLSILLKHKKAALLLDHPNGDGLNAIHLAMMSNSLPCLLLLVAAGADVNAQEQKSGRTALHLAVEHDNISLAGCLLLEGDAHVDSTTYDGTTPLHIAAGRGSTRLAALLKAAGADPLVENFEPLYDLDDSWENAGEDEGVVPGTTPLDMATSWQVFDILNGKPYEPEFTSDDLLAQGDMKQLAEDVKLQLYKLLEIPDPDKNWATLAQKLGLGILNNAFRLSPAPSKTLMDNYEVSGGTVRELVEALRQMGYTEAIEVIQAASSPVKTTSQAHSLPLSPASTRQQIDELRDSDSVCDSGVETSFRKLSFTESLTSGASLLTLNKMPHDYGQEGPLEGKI

CCOCN(C(=O)CCl)c1c(C)cccc1CC
active: [2] 81.2 µM | [3] 76.4 µM | [5] 63 µM | [10] 88.4 µM | [12] 50 µM | [16] 0.338 µM
not listed: [18]
inactive: all other assays above

CC1(C)C(C=C(Cl)Cl)C1C(=O)OC(C#N)c1ccc(F)c(Oc2ccccc2)c1 (configuration not stated)
inactive: all assays above

O=S(=O)(O)C(F)(F)C(F)(F)C(F)(F)C(F)(F)C(F)(F)C(F)(F)C(F)(F)C(F)(F)F
active: [2] 83.8 µM and 92.2 µM and 81.5 µM | [5] 77.6 µM and 50 µM | [8] 33.1 µM and 32.8 µM and 62.9 µM | [10] 76 µM and 50 µM and 48 µM | [11] 61.1 µM | [12] 82.5 µM and 84.5 µM and 48 µM | [13] 87.5 µM and 83.7 µM | MYC, MYC (gene 4609) 50 µM [middle of 4 runs] | [17] 50 µM
inactive: [1] | [2] | HGF (gene 3082) | [4] | [5] | [6] | [7] | [8] | [9] | [10] | [11] | [12] | [13] | [14] | [15] | [17]

CC1(c2ccc(Oc3ccccc3)cc2)OC(=O)N(Nc2ccccc2)C1=O (configuration not stated)
active: [2] 12.5 µM | [3] 8.33 µM | [4] 13.3 µM | [5] 13.4 µM | [6] 21.1 µM | [7] 26.3 µM | [8] 2.79 µM | [9] 33.5 µM | [10] 21.5 µM | [11] 12.3 µM | [12] 10.6 µM | [13] 26.1 µM | MYC, MYC (gene 4609) 10.2 µM | [14] 10.6 µM | [15] 6.47 µM | [17] 12.1 µM
inactive: [1] | HGF (gene 3082) | [18]

CCN(CC)C(=O)SCc1ccc(Cl)cc1
not listed: [18]
inactive: all other assays above
